Measurements from PubChem BioAssay (NCI).
About 79,000 compounds went through this panel and 15% of them were active in at least one assay; those are over-represented in the sample as a whole. No stated cut-off is given here; in the data, active means growth inhibition above about 70%; inactive means the rest.

How the values were obtained:
[1] = NCI Yeast Anticancer Drug Screen. Data for the rad50 strain (AID 155);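 further: 0% = growth of vehicle-only cultures of the same strain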; settings: S. cerevisiae rad50 strain growth inhibition; at 50.0 µM; stronger effect = higher value
In short: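 Relative growth inhibition (compound vs vehicle) was measured in yeast with a defined repair-gene alteration.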

[2] = NCI Yeast Anticancer Drug Screen. Data for the mec2-1 strain (AID 157); settings: S. cerevisiae mec2-1 strain, at 50.0 µM, stronger effect = higher value
In short: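 Mutant yeast (mec2-1) grown with compound; growth inhibition relative to vehicle control reported.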

[3] = NCI Yeast Anticancer Drug Screen. Data for the sgs1 mgt1 strain (AID 161);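 further: 0% = growth of cultures given vehicle only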; settings: S. cerevisiae sgs1 mgt1 strain, at 50.0 µM, stronger effect = higher value
In short: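 Compounds are added to genetically altered yeast, and growth is compared with cultures given vehicle alone to give percent inhibition.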

[4] = NCI Yeast Anticancer Drug Screen. Data for the cln2 rad14 strain (AID 165);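 further: 0% = growth equal to vehicle treated cultures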; settings: S. cerevisiae cln2 rad14 strain, at 50.0 µM, stronger effect = higher value
In short: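 Readout is yeast growth inhibition versus vehicle-treated controls, using a strain with cln2 and rad14 alterations exposed to compound.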

[5] = NCI Yeast Anticancer Drug Screen. Data for the bub3 strain (AID 167); settings: S. cerevisiae bub3 mutant strain, at 50.0 µM, stronger effect = higher value
In short: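 Screening used yeast with an engineered genetic alteration affecting cell cycle control. Compound-exposed cultures were compared with vehicle cultures, and reduced growth was taken as inhibition.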

[6] = NCI Yeast Anticancer Drug Screen. Data for the mlh1 rad18 strain (AID 175); settings: S. cerevisiae mlh1 rad18 strain growth inhibition; at 50.0 µM; stronger effect = higher value
In short: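 Genetically defined yeast (DNA repair-deficient) exposed to compounds; growth inhibition determined relative to vehicle.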

Measured: growth inhibition

CCCCCCCS(=O)(=O)CCCCC(=O)O
inactive: [1] -17.4% | [2] -5.85% | [3] -7% | [4] -3.35% | [5] 6.7% | [6] -9.5%

CS(=O)(=O)Oc1ccc2cc(Br)ccc2c1
inactive: [1] 13.6% | [2] -5.35% | [3] -0.3% | [4] 4.25% | [5] 31.4% | [6] 9.75%

COC(=O)CCC(=O)NCC(=O)OCc1ccccc1
inactive: [1] 0.55% | [2] -1.85% | [3] -13.9% | [4] 3.05% | [5] -11.8% | [6] 19.2%

Cc1ccnc(NC(NC(=O)c2ccccc2)(C(F)(F)F)C(F)(F)F)c1
inactive: [1] 4.75% | [2] 3.5% | [3] 12.8% | [4] 23.2% | [5] -8.05% | [6] -39.5%

Cn1nc2ccccc2cc1=O
inactive: [1] 20.7% | [2] 2.65% | [3] -2.1% | [4] 14.2% | [5] 10.8% | [6] 14.9%

CC(C)CC1NC(=O)C(C(C)C)NC(=O)CC(C)COC(=O)C(CC(C)C)N(C)C(=O)C(C(C)C)NC(=O)C(C(C)C)OC1=O (stereo unspecified)
inactive: [1] -8.2% | [2] -3.7% | [3] 7.55% | [4] 7.95% | [5] 8.1% | [6] 14.3%

COc1ccc(C=Nc2ccc(C(=O)O)cc2)cc1
inactive: [1] 0.5% | [2] 9.35% | [3] 1.45% | [4] -2.25% | [5] 13.9% | [6] -6.25%

Nc1ccc(C2SCC(=O)N2NS(=O)(=O)c2cccc(C(=O)O)c2)cc1 (stereo unspecified)
inactive: [1] -21.3% | [2] -24.1% | [3] 6.8% | [4] 0.8% | [5] -46.2% | [6] -54.5%

O=C(O)CCSSCCCS(=O)O
inactive: [1] -26.6% | [2] -3% | [3] 36% | [4] 18.9% | [5] 0.45% | [6] -2.2%

O=C(O)CCc1ccc2c(c1)C(=O)CC2
inactive: [1] -35% | [2] -27.9% | [3] -23.2% | [4] -16.1% | [5] -3.95% | [6] -37.4%

Cc1cc(Cl)ccc1NC(=O)C1C(=O)C(=O)N(c2ccc(Cl)cc2C)C1=O (stereo unspecified)
inactive: [1] 7.4% | [2] -2.3% | [3] 14.8% | [4] 13.4% | [5] -18.2% | [6] 17.2%

COC1CC2CC1C1COCC21 (stereo unspecified)
inactive: [1] 7.15% | [2] -4.05% | [3] -19.9% | [4] -12.4% | [5] -12.4% | [6] -7.6%

CSc1nc2c(nnn2C2OCC(O)C(O)C2O)c(=O)[nH]1 (stereo unspecified)
inactive: [1] -10.7% | [2] -0.5% | [3] -11.9% | [4] -4.3% | [5] -6.1% | [6] 6.4%

NOCc1ccc(OCc2ccccc2)cc1
inactive: [1] 5.75% | [2] 7.3% | [3] -6.7% | [4] -18.8% | [5] -2.4% | [6] -11.5%

O=[N+]([O-])c1ccc(N2CCN=N2)cc1
inactive: [1] -24.2% | [2] -14.6% | [3] -15.2% | [4] 2.35% | [5] -14.2% | [6] -6.75%

COc1ccc(/C=C2\N=C(c3ccc([N+](=O)[O-])cc3)OC2=O)cc1
inactive: [1] -2.7% | [2] -6% | [3] -8.35% | [4] -9.5% | [5] 0.55% | [6] 18.4%

CCN(CC)CCOC(=O)c1ccc(NC(=O)OCCC(C)OC(=O)Nc2ccc(C(=O)OCCN(CC)CC)cc2)cc1 (stereo unspecified)
inactive: [1] -1.55% | [2] 1.2% | [3] -1.65% | [4] -4.4% | [5] -6.6% | [6] 11.9%

CC1=NOC(C)(O)/C1=N/O (stereo unspecified)
inactive: [1] 6.8% | [2] 1.05% | [3] 17.9% | [4] -2.75% | [5] 9.75% | [6] -21.3%

[CH3][Ge]([CH3])([CH3])/[C](=[C](\c1ccccc1)[Ge]([CH3])([CH3])[CH3])c1ccccc1
inactive: [1] 39.6% | [2] -3.5% | [3] 10% | [4] 9.6% | [5] -1.5% | [6] 9.65%

Oc1ccccc1CN1CCOCC1 (tested in a mixture with another compound)
inactive: [1] -2.7% | [2] -7.05% | [3] 6.95% | [4] -46.2% | [5] 0.2% | [6] -6.25%

O=C(O)CCCCc1ccc2ccccc2c1
inactive: [1] 4% | [2] 15.4% | [3] 16.4% | [4] 29.2% | [5] 5.95% | [6] 26.8%
